Counter-ions that a name gives are not always drawn. ± gives the standard deviation of the averaged measurements.
How the values were obtained:
[1] = system: Saccharomyces cerevisiae BY4741 SeMeCo community; assay: mean cell size (pixel area) (pixels); higher = larger cells; conditions: 10 µM; 24 h; SM minimal medium
Summary of the method: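 A four-plasmid fluorescent Saccharomyces cerevisiae BY4741 community was tested; each plasmid complements one auxotrophy and carries a fluorescent marker. An overnight preculture at OD600 = 1.0 was diluted to OD600 = 0.3, and 70 µl was added to 384-well plates acoustically predosed with drug (final 10 µM) in SM medium for 24 h. Cells were fixed with paraformaldehyde and imaged by automated confocal microscopy, with analysis in Harmony. Mean cell pixel area per well is averaged over 3 replicates. Same SeMeCo high-content imaging drug screen: Selleck FDA-approved drugs at 10 µM, 24 h in SM medium, 384-well plates, 3 replicates.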

[2] = system: Saccharomyces cerevisiae BY4741 SeMeCo community; assay: z-score of prototroph abundance vs DMSO median; higher = larger share of this subpopulation than in DMSO controls; conditions: 10 µM; 24 h; SM minimal medium; subpopulation (auxotrophy): Prototroph
Summary of the method: (§1)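 A community of Saccharomyces cerevisiae BY4741 was built from four plasmids that each restored one auxotrophy and encoded a distinct fluorescent protein. Pre-grown overnight to OD600 1.0 and diluted to 0.3, it was dispensed at 70 µl into 384-well plates acoustically predosed with library drugs for a final 10 µM, and grown 24 h in minimal SM medium. Cells were then paraformaldehyde-fixed and imaged by automated confocal microscopy. Thresholds and autofluorescence correction came from single-auxotroph fluorescent strains, and each subpopulation's abundance was scored as a z-score relative to the vehicle-well median.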

[3] = system: Saccharomyces cerevisiae BY4741 SeMeCo community; assay: z-score of subpopulation abundance vs DMSO median, subpopulation auxotrophic for M; higher = larger share of this subpopulation than in DMSO controls; conditions: 10 µM; 24 h; SM minimal medium; subpopulation (auxotrophy): M
Summary of the method: as §1

[4] = system: Saccharomyces cerevisiae BY4741 SeMeCo community; assay: z-score of subpopulation abundance vs DMSO median, subpopulation auxotrophic for L; higher = larger share of this subpopulation than in DMSO controls; conditions: 10 µM; 24 h; SM minimal medium; subpopulation (auxotrophy): L
Summary of the method: as §1

[5] = system: Saccharomyces cerevisiae BY4741 SeMeCo community; assay: z-score of subpopulation abundance vs DMSO median, subpopulation auxotrophic for U; higher = larger share of this subpopulation than in DMSO controls; conditions: 10 µM; 24 h; SM minimal medium; subpopulation (auxotrophy): U
Summary of the method: as §1

[6] = system: Saccharomyces cerevisiae BY4741 SeMeCo community; assay: z-score of subpopulation abundance vs DMSO median, subpopulation auxotrophic for LU; higher = larger share of this subpopulation than in DMSO controls; conditions: 10 µM; 24 h; SM minimal medium; subpopulation (auxotrophy): LU
Summary of the method: as §1

[7] = system: Saccharomyces cerevisiae BY4741 SeMeCo community; assay: z-score of subpopulation abundance vs DMSO median, subpopulation auxotrophic for LM; higher = larger share of this subpopulation than in DMSO controls; conditions: 10 µM; 24 h; SM minimal medium; subpopulation (auxotrophy): LM
Summary of the method: as §1

[8] = system: Saccharomyces cerevisiae BY4741 SeMeCo community; assay: z-score of subpopulation abundance vs DMSO median, subpopulation auxotrophic for HM; higher = larger share of this subpopulation than in DMSO controls; conditions: 10 µM; 24 h; SM minimal medium; subpopulation (auxotrophy): HM
Summary of the method: as §1

[9] = system: Saccharomyces cerevisiae BY4741 SeMeCo community; assay: z-score of subpopulation abundance vs DMSO median, subpopulation auxotrophic for HU; higher = larger share of this subpopulation than in DMSO controls; conditions: 10 µM; 24 h; SM minimal medium; subpopulation (auxotrophy): HU
Summary of the method: as §1

[10] = system: Saccharomyces cerevisiae BY4741 SeMeCo community; assay: z-score of subpopulation abundance vs DMSO median, subpopulation auxotrophic for UM; higher = larger share of this subpopulation than in DMSO controls; conditions: 10 µM; 24 h; SM minimal medium; subpopulation (auxotrophy): UM
Summary of the method: as §1

[11] = system: Saccharomyces cerevisiae BY4741 SeMeCo community; assay: z-score of subpopulation abundance vs DMSO median, subpopulation auxotrophic for HL; higher = larger share of this subpopulation than in DMSO controls; conditions: 10 µM; 24 h; SM minimal medium; subpopulation (auxotrophy): HL
Summary of the method: as §1

[12] = system: Saccharomyces cerevisiae BY4741 SeMeCo community; assay: z-score of subpopulation abundance vs DMSO median, subpopulation auxotrophic for HLU; higher = larger share of this subpopulation than in DMSO controls; conditions: 10 µM; 24 h; SM minimal medium; subpopulation (auxotrophy): HLU
Summary of the method: as §1

[13] = system: Saccharomyces cerevisiae BY4741 SeMeCo community; assay: z-score of subpopulation abundance vs DMSO median, subpopulation auxotrophic for HLM; higher = larger share of this subpopulation than in DMSO controls; conditions: 10 µM; 24 h; SM minimal medium; subpopulation (auxotrophy): HLM
Summary of the method: as §1

[14] = system: Saccharomyces cerevisiae BY4741 SeMeCo community; assay: z-score of subpopulation abundance vs DMSO median, subpopulation auxotrophic for HUM; higher = larger share of this subpopulation than in DMSO controls; conditions: 10 µM; 24 h; SM minimal medium; subpopulation (auxotrophy): HUM
Summary of the method: as §1

[15] = system: Saccharomyces cerevisiae BY4741 SeMeCo community; assay: z-score of subpopulation abundance vs DMSO median, subpopulation auxotrophic for HLUM; higher = larger share of this subpopulation than in DMSO controls; conditions: 10 µM; 24 h; SM minimal medium; subpopulation (auxotrophy): HLUM
Summary of the method: as §1

[16] = system: Saccharomyces cerevisiae BY4741 SeMeCo community; assay: z-score of subpopulation abundance vs DMSO median, subpopulation auxotrophic for H; higher = larger share of this subpopulation than in DMSO controls; conditions: 10 µM; 24 h; SM minimal medium; subpopulation (auxotrophy): H
Summary of the method: as §1

[17] = system: Saccharomyces cerevisiae BY4741 SeMeCo community; assay: z-score of subpopulation abundance vs DMSO median, subpopulation auxotrophic for LUM; higher = larger share of this subpopulation than in DMSO controls; conditions: 10 µM; 24 h; SM minimal medium; subpopulation (auxotrophy): LUM
Summary of the method: as §1

SMILES | mean cell size [1] | z-score of prototroph abundance [2] | z-score of subpopulation abundance [3] | z-score of subpopulation abundance [4] | z-score of subpopulation abundance [5] | z-score of subpopulation abundance [6] | z-score of subpopulation abundance [7] | z-score of subpopulation abundance [8] | z-score of subpopulation abundance [9] | z-score of subpopulation abundance [10] | z-score of subpopulation abundance [11] | z-score of subpopulation abundance [12] | z-score of subpopulation abundance [13] | z-score of subpopulation abundance [14] | z-score of subpopulation abundance [15] | z-score of subpopulation abundance [16] | z-score of subpopulation abundance [17]
C#C[C@]1(O)CC[C@H]2[C@@H]3CCC4=CCCC[C@@H]4[C@H]3C(=C)C[C@@]21CC [Desogestrel] | 12.3 ± 0.29 | 0.47 | -0.11 | -0.12 | -0.38 | 0.22 | -0.94 | -0.05 | -0.11 | -1.41 | 0.58 | 0.73 | -0.87 | -0.05 | -0.48 | – | –
O=C(C1CCCCC1)N1CC(=O)N2CCc3ccccc3C2C1 (stereo not given) [Praziquantel] | 12.39 ± 0.1 | -0.09 | 0.19 | 0.31 | – | 0.75 | 0.34 | -0.5 | -0.36 | 0.1 | -0.41 | 0.47 | -1.06 | -0.37 | 0.11 | -0.1 | 0.43
CN(C)CCN1C(=O)c2cccc3cc(N)cc(c23)C1=O [Amonafide] | 12.29 ± 0.1 | 0.47 | 0.34 | -0.4 | – | -0.78 | 1.08 | -0.01 | -0.59 | -0.24 | -0.12 | 0.2 | -0.38 | -0.09 | -0.08 | 0.02 | 0.44
CS(=O)(=O)c1ccc([C@@H](O)[C@@H](CF)NC(=O)C(Cl)Cl)cc1 [Florfenicol] | 12.4 ± 0.26 | 0.5 | -1.1 | -0.16 | 0.29 | -0.09 | -0.75 | -1.52 | 0 | -0.38 | -0.56 | -0.45 | -0.4 | -0.98 | -0.14 | -0.98 | –
NC(=O)c1cn(Cc2c(F)cccc2F)nn1 [Rufinamide] | 12.2 ± 0.16 | – | 0.02 | 1.41 | -0.6 | 0.45 | 0.7 | 0.75 | -0.24 | -0.01 | 0.55 | 0.55 | 0.38 | 0.45 | 0.29 | 0.5 | –
CN(CCN1CCC(OC(=O)Nc2ccccc2-c2ccccc2)CC1)C(=O)c1ccc(CN2CCC(C(N)=O)CC2)cc1 [Revefenacin] | 12.17 ± 0.043 | -0.26 | 1.54 | -0.42 | – | 0.12 | 0.16 | 0.49 | -0.27 | 0.92 | -0.32 | -0.13 | -0.49 | 0.24 | -0.7 | -0.6 | 0.17
O=C(O)c1cc(O)c2c(c1)[C@H]([C@H]1c3cc(C(=O)O)cc(O)c3C(=O)c3c(O[C@@H]4O[C@H](CO)[C@@H](O)[C@H](O)[C@H]4O)cccc31)c1cccc(O[C@@H]3O[C@H](CO)[C@@H](O)[C@H](O)[C@H]3O)c1C2=O [Sennoside A] | 12.57 ± 0.12 | 0.91 | -1.76 | -0.65 | 0.7 | 0.29 | -0.8 | -1.46 | 0.33 | -0.14 | – | -0.71 | -1.24 | -0.7 | -1.25 | 0 | –
C[C@]12CC[C@@H]3c4ccc(O)cc4CC[C@H]3[C@@H]1C[C@@H](O)[C@@H]2O [Estriol] | 12.41 ± 0.12 | 0.65 | -0.11 | 0.63 | -0.19 | -0.08 | 0.01 | -0.18 | -0.16 | – | – | -0.08 | 0.3 | -0.83 | -0.69 | 0.24 | –
CC(=O)N[C@H]1[C@H]([C@H](O)[C@H](O)CO)OC(C(=O)O)=C[C@@H]1NC(=N)N [Zanamivir] | 11.9 ± 0.17 | -0.31 | 0.82 | 1.27 | -1.03 | -0.15 | 1.52 | 0.87 | -0.41 | -0.2 | 1.66 | 0.56 | 0.19 | 0.23 | 0.38 | 0.63 | –
CN1CCN(c2cc3c(cc2F)c(=O)c(C(=O)O)cn3-c2ccc(F)cc2)CC1 [Difloxacin hydrochloride] | 12.1 ± 0.29 | 0.85 | 0.06 | -0.28 | – | -0.13 | -0.31 | -0.76 | -0.87 | -0.52 | -1.38 | -0.55 | -0.2 | -0.72 | 0.23 | -2.54 | -0.26
C=C1CCN([C@H](C)[C@](O)(Cn2cncn2)c2ccc(F)cc2F)CC1 [Efinaconazole] | 11.3 ± 0.097 | -9.55 | 2.69 | 0.13 | – | -1.98 | 2.18 | 3.94 | 2.02 | 16.2 | 11.6 | 3 | 10.7 | 7.05 | 20.3 | 11.9 | –
